A number with no mark means an inactive call. Records with an inconclusive call do not appear. Entries that show only a call come without a potency. Active and inactive are the calls of the source. Unless noted, the call rests on the fitted dose curve; in most records, active means well fitted curve in the direction sought with a large enough effect in the repeat runs; inconclusive means weak or mixed curves; inactive means no such curve, though single readings can be large; an effect the other way counts as inactive or inconclusive.
Assays:
[1] = qHTS assay to identify small molecule agonists of H2AX - cell viability counter screen (AID 1224847; calls by dose curve; further: nearly all actives have a fitted effect of over 30% in size; further: potency means the concentration at half of the fitted maximal effect); settings: CHO-K1 viability, CellTiter-Glo luminescence, 3 h; series mostly up to 154 µM
Method in brief: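 Cytotoxicity counter screen in wild-type CHO-K1 cells: a 3 hr compound treatment at 37C across 15 concentrations, followed by CellTiter-Glo luminescence to gauge viable cells.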

[2] = qHTS assay to identify small molecule antagonists of the estrogen related receptor (ERR) signaling pathway from Tox21 library (AID 1224848); settings: ERR reporter cell line, luciferase antagonist mode, 18 h; series mostly up to 92.4 µM; further: nearly all actives have a fitted effect of over 50% in size; further: potency means the concentration at half of the fitted maximal effect
Method in brief: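 Luciferase luminescence (ONE-Glo, 30 min room temperature) was the read-out. Cells of the NTP-supplied ERR line, 2,000 per well, were given 6 h at 37 C before compound addition in DMSO and 18 h exposure at 37 C.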

[3] = qHTS assay to identify small molecule agonists of the estrogen related receptor (ERR) signaling pathway from Tox21 library (AID 1224849; calls by dose curve; further: nearly all actives have a fitted effect of over 15% in size); settings: ERR reporter cell line, ONE-Glo luciferase, 18 h
Method in brief: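 Luminescence readout (ONE-Glo, 30 min RT) after 18 h compound exposure at 37 C of NTP-supplied ERR reporter cells; cells were plated 6 h before compound addition by pin tool.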

[4] = qHTS RealTime-Glo MT Cell Viability Assay in HepG2 cells - 24 hour (AID 1224867); settings: RealTime-Glo luminescence; series mostly up to 76.8 µM; further: nearly all actives have a fitted effect of over 50% in size
Method in brief: (§1)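 Tox21 10K library screened in qHTS format on HepG2 cells carrying RealTime-Glo reagents. Compounds were added after a 5 h preincubation, and the luminescent signal from continuous culture was measured repeatedly during 40 h treatment.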

[5] = qHTS RealTime-Glo MT Cell Viability Assay in HEK293 cells - 32 hour (AID 1224868); settings: RealTime-Glo luminescence; series mostly up to 76.8 µM; further: nearly all actives have a fitted effect of over 50% in size; further: potency means the concentration at half of the fitted maximal effect
Method in brief: (§2)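 Luminescence generated by NanoLuc from substrate produced by living HEK293 cells served as the viability signal. Each value reflects the reading at its stated time point during continuous 40 h compound exposure at 37 C.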

[6] = A CellTox Green Cytotoxicity Assay to monitor cytotoxicity in HEK293 cells - 0 hour (AID 1224869); settings: CellTox Green fluorescence; series mostly up to 76.8 µM; further: nearly all actives have a fitted effect of over 50% in size; further: potency means the concentration at half of the fitted maximal effect
Method in brief: (§3)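 Read-out: fluorescence of a cell-impermeant cyanine dye staining DNA of dead cells, proportional to cytotoxicity. HEK293, 600 cells/well with reagent, compound (23 nL DMSO) added after 5 h; reads at 0, 8, 16, 24, 32, 40 h.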

[7] = qHTS RealTime-Glo MT Cell Viability Assay in HepG2 cells - 40 hour (AID 1224870); settings: RealTime-Glo luminescence; series mostly up to 76.8 µM; further: nearly all actives have a fitted effect of over 50% in size
Method in brief: (§4)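 Real-time viability: cells seeded at 600 per well together with NanoLuc and cell-permeant prosubstrate, compounds added after 5 h incubation. Luminescence tracked at 0, 8, 16, 24, 32 and 40 h of exposure.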

[8] = qHTS RealTime-Glo MT Cell Viability Assay in HEK293 cells - 16 hour (AID 1224872); settings: RealTime-Glo luminescence; series mostly up to 76.8 µM; further: nearly all actives have a fitted effect of over 50% in size; further: potency means the concentration at half of the fitted maximal effect
Method in brief: as §2

[9] = qHTS RealTime-Glo MT Cell Viability Assay in HepG2 cells - 8 hour (AID 1224873); settings: RealTime-Glo luminescence; series mostly up to 76.8 µM; further: nearly all actives have a fitted effect of over 55% in size
Method in brief: as §4

[10] = qHTS RealTime-Glo MT Cell Viability Assay in HEK293 cells - 40 hour (AID 1224874); settings: RealTime-Glo luminescence; max response: hits give low values; further: nearly all actives have a fitted effect of over 50% in size; further: potency means the concentration at half of the fitted maximal effect
Method in brief: (§5)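 Luminescence readout at each listed time point; HEK293, 600 cells/well, RealTime-Glo MT reagent added with cells; compounds pinned (23 nL in DMSO) after 5 h at 37 C; continuous culture at 37 C.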

[11] = A CellTox Green Cytotoxicity Assay to monitor cytotoxicity in HepG2 cells - 16 hour (AID 1224876); settings: CellTox Green fluorescence; series mostly up to 76.8 µM; further: nearly all actives have a fitted effect of over 45% in size; further: potency means the concentration at half of the fitted maximal effect
Method in brief: (§6)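 HepG2, 600 cells/well premixed w/ CellTox Green; 5 h settle, 37 C/5% CO2; pintool cpd add (DMSO); 37 C, 40 h; fluorescence read at 0, 8, 16, 24, 32, 40 h.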

[12] = qHTS RealTime-Glo MT Cell Viability Assay in HepG2 cells - 32 hour (AID 1224877); settings: RealTime-Glo luminescence; series mostly up to 76.8 µM; further: nearly all actives have a fitted effect of over 55% in size
Method in brief: as §1

[13] = A CellTox Green Cytotoxicity Assay to monitor cytotoxicity in HepG2 cells - 24 hour (AID 1224878); settings: CellTox Green fluorescence; series mostly up to 76.8 µM; further: nearly all actives have a fitted effect of over 45% in size; further: potency means the concentration at half of the fitted maximal effect
Method in brief: as §6

[14] = A CellTox Green Cytotoxicity Assay to monitor cytotoxicity in HepG2 cells - 40 hour (AID 1224879); settings: CellTox Green fluorescence; series mostly up to 76.8 µM; further: nearly all actives have a fitted effect of over 40% in size; further: potency means the concentration at half of the fitted maximal effect
Method in brief: as §6

[15] = qHTS RealTime-Glo MT Cell Viability Assay in HEK293 cells - 0 hour (AID 1224880); settings: RealTime-Glo luminescence; series mostly up to 76.8 µM; further: top concentration of the series differs between compounds; nearly all actives have a fitted effect of over 45% in size
Method in brief: as §5

[16] = qHTS assay to identify small molecule agonists of H2AX (AID 1224845; active means well fitted activation curve with a large enough effect in the signal ratio in the repeat runs, not every such curve was filed as active; the % refers to the signal ratio); settings: CHO-K1 phospho-H2AX Ser139 HTRF, 3 h; series mostly up to 154 µM
Method in brief: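 Phospho-H2AX Ser139 measured by HTRF (ex 320 nm; em 665 and 620 nm) after 24 hr antibody incubation. Compounds, 15 concentrations, 0.76% DMSO, were applied to CHO-K1 cells for 3hr at 37C before lysis.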

[17] = qHTS assay to identify small molecule agonists of the hypoxia (HIF-1) signaling pathway (AID 1224846; active means well fitted activation curve with a large enough effect in the signal ratio in the repeat runs, not every such curve was filed as active; the % refers to the signal ratio); settings: HRE-bla ME-180 cells, beta-lactamase ratio, 17 h; series mostly up to 76.8 µM
Method in brief: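 Beta-lactamase FRET read-out (CCF4-AM substrate) from ME-180 cells carrying an HRE-driven bla reporter, after 17 hrs compound exposure at 37C/5% CO2. Cells were seeded at 2,000 per well in 0.5% dialyzed FBS medium and preincubated 5 hrs.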

[18] = A CellTox Green Cytotoxicity Assay to monitor cytotoxicity in HEK293 cells - 40 hour (AID 1224871); settings: CellTox Green fluorescence; series mostly up to 76.8 µM; further: nearly all actives have a fitted effect of over 45% in size
Method in brief: as §3

[19] = A CellTox Green Cytotoxicity Assay to monitor cytotoxicity in HEK293 cells - 24 hour (AID 1224875); settings: CellTox Green fluorescence; series mostly up to 76.8 µM; further: nearly all actives have a fitted effect of over 45% in size
Method in brief: as §3

Structure (SMILES): Cc1cc(C)c(/C=C2\C(=O)Nc3ccccc32)[nH]1
- Potency [1]: inactive
- Potency [2]: inactive
- activity change, positive = activation ([3]; at 42.5 µM (top of the series)): 5.59%
- Potency [4]: inactive
- Potency [5]: inactive
- Potency [6]: 10.7 µM (active)
- Potency [7]: inactive
- Potency [8]: inactive
- Potency [9]: inactive
- max response [10]: -3.94%
- Potency [11]: 16.9 µM (active)
- Potency [12]: inactive
- Potency [13]: 19 µM (active)
- Potency [14]: 19 µM (active)
- Potency [15]: inactive

Structure (SMILES): Sc1nc2ccccc2s1
- Potency [16]: inactive
- Potency [17]: inactive
- Potency [1]: inactive
- Potency [2]: inactive
- activity change, positive = activation ([3]; at 92.4 µM (top of the series)): 0.0626%
- Potency [5]: inactive
- Potency [6]: inactive
- Potency [7]: inactive
- Potency [8]: inactive
- Potency [9]: inactive
- max response [10]: 15.8%
- Potency [11]: inactive
- Potency [12]: inactive
- Potency [15]: inactive

Structure (SMILES): CC1(C)[C@@H](O)CC[C@]2(C)[C@H]3C(=O)C=C4[C@@H]5C[C@@](C)(C(=O)O)CC[C@]5(C)CC[C@@]4(C)[C@]3(C)CC[C@@H]12
- Potency [16]: inactive
- Potency [2]: inactive
- activity change, positive = activation ([3]; at 92.4 µM (top of the series)): 3.52%
- Potency [4]: inactive
- Potency [5]: inactive
- Potency [6]: inactive
- Potency [7]: inactive
- Potency [18]: inactive
- Potency [8]: inactive
- Potency [9]: inactive
- max response [10]: 13.7%
- Potency [11]: inactive
- Potency [12]: inactive
- Potency [15]: inactive

Structure (SMILES): C#C[C@]1(OC(C)=O)CC[C@H]2[C@@H]3CCC4=C/C(=N/O)CC[C@@H]4[C@H]3CC[C@@]21CC
- activity change, positive = activation ([3]; at 42.5 µM (top of the series)): -41.4%
- Potency [4]: inactive
- Potency [6]: inactive
- Potency [7]: inactive
- Potency [8]: 23.9 µM (active)
- Potency [9]: inactive
- Potency [11]: inactive
- Potency [12]: inactive
- Potency [13]: inactive
- Potency [15]: inactive

Structure (SMILES): CCO[C@@H]1O[C@H](C(COCc2ccccc2)OCc2ccccc2)[C@H](OCc2ccccc2)[C@H]1O (stereo partly specified)
- Potency [16]: inactive
- Potency [2]: 29.8 µM (active)
- activity change, positive = activation ([3]; at 42.5 µM (top of the series)): -48%
- Potency [4]: inactive
- Potency [6]: inactive
- Potency [7]: inactive
- Potency [18]: inactive
- Potency [19]: inactive
- Potency [12]: inactive
- Potency [13]: inactive
- Potency [15]: inactive

Structure (SMILES): CCCCCC/C=C\CCCCCCCC(=O)O
- Potency [16]: inactive
- Potency [1]: inactive
- Potency [4]: inactive
- Potency [5]: inactive
- Potency [6]: inactive
- Potency [7]: inactive
- Potency [18]: inactive
- Potency [8]: inactive
- Potency [9]: inactive
- max response [10]: -4.29%
- Potency [19]: inactive
- Potency [12]: inactive
- Potency [13]: inactive
- Potency [14]: inactive
- Potency [15]: inactive

Structure (SMILES): Cc1cc(C(C)(C)C)c(O)c(C)c1Cn1c(=O)n(Cc2c(C)cc(C(C)(C)C)c(O)c2C)c(=O)n(Cc2c(C)cc(C(C)(C)C)c(O)c2C)c1=O
- Potency [1]: inactive
- activity change, positive = activation ([3]; at 92.4 µM (top of the series)): -29.1%
- Potency [5]: 21.9 µM (active)
- Potency [6]: inactive
- Potency [18]: inactive
- Potency [10]: 21.9 µM (active)
- Potency [19]: inactive
- Potency [11]: inactive
- Potency [13]: inactive
- Potency [14]: inactive
- Potency [15]: inactive

Structure (SMILES): CN1CCCCC1CCN1c2ccccc2Sc2ccc(S(C)=O)cc21 (stereo unspecified)
- Potency [16]: inactive
- Potency [4]: inactive
- Potency [6]: inactive
- Potency [7]: inactive
- Potency [8]: inactive
- Potency [9]: inactive
- Potency [19]: inactive
- Potency [11]: inactive
- Potency [12]: inactive
- Potency [15]: inactive

Structure (SMILES): CCC(C)n1ncn(-c2ccc(N3CCN(c4ccc(OC[C@H]5CO[C@](Cn6cncn6)(c6ccc(Cl)cc6Cl)O5)cc4)CC3)cc2)c1=O (stereo partly specified)
- Potency [1]: inactive
- Potency [6]: inactive
- Potency [11]: inactive
- Potency [13]: inactive
- Potency [14]: inactive

Structure (SMILES): O=C1CCc2ccc(OCCCCN3CCN(c4cccc(Cl)c4Cl)CC3)cc2N1
- Potency [16]: inactive
- Potency [1]: 55.2 µM (active)
- Potency [2]: 11.9 µM (active)
- activity change, positive = activation ([3]; at 42.5 µM (top of the series)): -56%
- Potency [5]: 10.7 µM (active)
- Potency [6]: inactive
- Potency [8]: 10.7 µM (active)
- Potency [10]: 9.52 µM (active)
- Potency [19]: inactive
- Potency [14]: 26.8 µM (active)

Structure (SMILES): CNc1ccc([N+](=O)[O-])cc1
- Potency [17]: inactive
- Potency [1]: inactive
- Potency [2]: inactive
- activity change, positive = activation ([3]; at 92.4 µM (top of the series)): 0.163%
- Potency [4]: inactive
- Potency [5]: inactive
- Potency [6]: inactive
- Potency [18]: inactive
- Potency [8]: inactive
- Potency [9]: inactive
- max response [10]: -13.4%
- Potency [19]: inactive
- Potency [11]: inactive
- Potency [12]: inactive
- Potency [13]: inactive
- Potency [14]: inactive
- Potency [15]: inactive

Structure (SMILES): CC1(C)CCC[C@]2(C)[C@H]3CCO[C@]3(C)CC[C@@H]12
- Potency [16]: inactive
- Potency [1]: inactive
- Potency [2]: inactive
- activity change, positive = activation ([3]; at 92.4 µM (top of the series)): 5.7%
- Potency [4]: inactive
- Potency [5]: inactive
- Potency [7]: inactive
- Potency [8]: inactive
- Potency [9]: inactive
- max response [10]: 4.7%
- Potency [11]: inactive
- Potency [12]: inactive
- Potency [13]: inactive
- Potency [14]: inactive

From PubChem BioAssay (Tox21)
